# Measurements from the supplement of paper PMC4466140.
# B1: unnamed (peptide)
# chain: RPVPRRPSQPLNTLS
# Columns and labels:
# Assay in all cases: SPOT peptide array binding signal intensity (averaged, normalized) (arbitrary units (background-subtracted, floor 0; scale differs between SH3 domains)); higher = stronger binding of the SH3 domain to the peptide
# AgAbp1 = molecular target: AgAbp1
# How it was run: (§1)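 Cellulose membranes carried synthetic 15-mer peptides with cysteines swapped for serines. These were incubated overnight at 4°C with 10 μg/ml of GST-fused SH3 domains from four yeast species in TBS-based blocking buffer. Binding signal, detected with anti-GST antibody and quantified in Genespotter, is the normalized, background-subtracted spot intensity averaged over replicates, in arbitrary units specific to each domain.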
# AgBbc1 = molecular target: AgBbc1
# How it was run: as §1
# AgBem1-D1 = molecular target: AgBem1-D1
# How it was run: as §1
# AgBzz1-D1 = molecular target: AgBzz1-D1
# How it was run: as §1
# AgBzz1-D2 = molecular target: AgBzz1-D2
# How it was run: as §1
# AgCyk3 = molecular target: AgCyk3
# How it was run: as §1
# AgFus1 = molecular target: AgFus1
# How it was run: as §1
# AgHof1 = molecular target: AgHof1
# How it was run: as §1
# AgHse1 = molecular target: AgHse1
# How it was run: as §1
# AgLsb1 = molecular target: AgLsb1
# How it was run: as §1
# AgLsb4 = molecular target: AgLsb4
# How it was run: as §1
# AgMyo5 = molecular target: AgMyo5
# How it was run: as §1
# AgNbp2 = molecular target: AgNbp2
# How it was run: as §1
# AgRvs167 = molecular target: AgRvs167
# How it was run: as §1
# AgSho1 = molecular target: AgSho1
# How it was run: as §1
# AgSla1-D1-D2 = molecular target: AgSla1-D1-D2
# How it was run: as §1
# AgSla1-D3 = molecular target: AgSla1-D3
# How it was run: as §1
# CaAbp1-D1 = molecular target: CaAbp1-D1
# How it was run: as §1
# CaAbp1-D2 = molecular target: CaAbp1-D2
# How it was run: as §1
# CaBbc1 = molecular target: CaBbc1
# How it was run: as §1
# CaBem1-D1 = molecular target: CaBem1-D1
# How it was run: as §1
# CaBzz1-D1 = molecular target: CaBzz1-D1
# How it was run: as §1
# CaBzz1-D2 = molecular target: CaBzz1-D2
# How it was run: as §1
# CaCyk3 = molecular target: CaCyk3
# How it was run: as §1
# CaFus1 = molecular target: CaFus1
# How it was run: as §1
# CaHof1 = molecular target: CaHof1
# How it was run: as §1
# CaHse1 = molecular target: CaHse1
# How it was run: as §1
# CaLsb1 = molecular target: CaLsb1
# How it was run: as §1
# CaLsb4 = molecular target: CaLsb4
# How it was run: as §1
# CaMyo5 = molecular target: CaMyo5
# How it was run: as §1
# CaNbp2 = molecular target: CaNbp2
# How it was run: as §1
# CaRvs167 = molecular target: CaRvs167
# How it was run: as §1
# CaRvs167-3 = molecular target: CaRvs167-3
# How it was run: as §1
# CaSho1 = molecular target: CaSho1
# How it was run: as §1
# CaSla1-D1-D2 = molecular target: CaSla1-D1-D2
# How it was run: as §1
# CaSla1-D3 = molecular target: CaSla1-D3
# How it was run: as §1
# ScAbp1 = molecular target: ScAbp1
# How it was run: as §1
# ScBbc1 = molecular target: ScBbc1
# How it was run: as §1
# ScBem1-D1 = molecular target: ScBem1-D1
# How it was run: as §1
# ScBzz1-D1 = molecular target: ScBzz1-D1
# How it was run: as §1
# ScBzz1-D2 = molecular target: ScBzz1-D2
# How it was run: as §1
# ScCyk3 = molecular target: ScCyk3
# How it was run: as §1
# ScFus1 = molecular target: ScFus1
# How it was run: as §1
# ScHof1 = molecular target: ScHof1
# How it was run: as §1
# ScHse1 = molecular target: ScHse1
# How it was run: as §1
# ScLsb1 = molecular target: ScLsb1
# How it was run: as §1
# ScLsb2 = molecular target: ScLsb2
# How it was run: as §1
# ScLsb3 = molecular target: ScLsb3
# How it was run: as §1
# ScLsb4 = molecular target: ScLsb4
# How it was run: as §1
# ScMyo3 = molecular target: ScMyo3
# How it was run: as §1
# ScMyo5 = molecular target: ScMyo5
# How it was run: as §1
# ScNbp2 = molecular target: ScNbp2
# How it was run: as §1
# ScPex13 = molecular target: ScPex13
# How it was run: as §1
# ScRvs167 = molecular target: ScRvs167
# How it was run: as §1
# ScSho1 = molecular target: ScSho1
# How it was run: as §1
# ScSla1-D1-D2 = molecular target: ScSla1-D1-D2
# How it was run: as §1
# ScSla1-D3 = molecular target: ScSla1-D3
# How it was run: as §1
# SpAbp1-D1 = molecular target: SpAbp1-D1
# How it was run: as §1
# SpBbc1 = molecular target: SpBbc1
# How it was run: as §1
# SpBzz1-D1 = molecular target: SpBzz1-D1
# How it was run: as §1
binder,measurement,setting,value
B1,SPOT peptide array binding signal intensity,AgAbp1,306
same,SPOT peptide array binding signal intensity,AgBbc1,801
same,SPOT peptide array binding signal intensity,AgBem1-D1,68.5
same,SPOT peptide array binding signal intensity,AgBzz1-D1,100
same,SPOT peptide array binding signal intensity,AgBzz1-D2,89
same,SPOT peptide array binding signal intensity,AgCyk3,1.25
same,SPOT peptide array binding signal intensity,AgFus1,24
same,SPOT peptide array binding signal intensity,AgHof1,32.8
same,SPOT peptide array binding signal intensity,AgHse1,67.5
same,SPOT peptide array binding signal intensity,AgLsb1,94.8
same,SPOT peptide array binding signal intensity,AgLsb4,2090
same,SPOT peptide array binding signal intensity,AgMyo5,≤ 0
same,SPOT peptide array binding signal intensity,AgNbp2,2250
same,SPOT peptide array binding signal intensity,AgRvs167,182
same,SPOT peptide array binding signal intensity,AgSho1,12.8
same,SPOT peptide array binding signal intensity,AgSla1-D1-D2,17
same,SPOT peptide array binding signal intensity,AgSla1-D3,7.12
same,SPOT peptide array binding signal intensity,CaAbp1-D1,456
same,SPOT peptide array binding signal intensity,CaAbp1-D2,805
same,SPOT peptide array binding signal intensity,CaBbc1,1900
same,SPOT peptide array binding signal intensity,CaBem1-D1,34
same,SPOT peptide array binding signal intensity,CaBzz1-D1,388
same,SPOT peptide array binding signal intensity,CaBzz1-D2,189
same,SPOT peptide array binding signal intensity,CaCyk3,413
same,SPOT peptide array binding signal intensity,CaFus1,141
same,SPOT peptide array binding signal intensity,CaHof1,0.25
same,SPOT peptide array binding signal intensity,CaHse1,56.1
same,SPOT peptide array binding signal intensity,CaLsb1,1.25
same,SPOT peptide array binding signal intensity,CaLsb4,2000
same,SPOT peptide array binding signal intensity,CaMyo5,8
same,SPOT peptide array binding signal intensity,CaNbp2,1770
same,SPOT peptide array binding signal intensity,CaRvs167,1240
same,SPOT peptide array binding signal intensity,CaRvs167-3,6
same,SPOT peptide array binding signal intensity,CaSho1,19.5
same,SPOT peptide array binding signal intensity,CaSla1-D1-D2,796
same,SPOT peptide array binding signal intensity,CaSla1-D3,5
same,SPOT peptide array binding signal intensity,ScAbp1,280
same,SPOT peptide array binding signal intensity,ScBbc1,514
same,SPOT peptide array binding signal intensity,ScBem1-D1,6.5
same,SPOT peptide array binding signal intensity,ScBzz1-D1,43.2
same,SPOT peptide array binding signal intensity,ScBzz1-D2,25.8
same,SPOT peptide array binding signal intensity,ScCyk3,22
same,SPOT peptide array binding signal intensity,ScFus1,≤ 0
same,SPOT peptide array binding signal intensity,ScHof1,0.5
same,SPOT peptide array binding signal intensity,ScHse1,389
same,SPOT peptide array binding signal intensity,ScLsb1,258
same,SPOT peptide array binding signal intensity,ScLsb2,56
same,SPOT peptide array binding signal intensity,ScLsb3,5960
same,SPOT peptide array binding signal intensity,ScLsb4,1750
same,SPOT peptide array binding signal intensity,ScMyo3,2
same,SPOT peptide array binding signal intensity,ScMyo5,1.25
same,SPOT peptide array binding signal intensity,ScNbp2,3100
same,SPOT peptide array binding signal intensity,ScPex13,1420
same,SPOT peptide array binding signal intensity,ScRvs167,2300
same,SPOT peptide array binding signal intensity,ScSho1,163
same,SPOT peptide array binding signal intensity,ScSla1-D1-D2,1000
same,SPOT peptide array binding signal intensity,ScSla1-D3,18
same,SPOT peptide array binding signal intensity,SpAbp1-D1,147
same,SPOT peptide array binding signal intensity,SpBbc1,380
same,SPOT peptide array binding signal intensity,SpBzz1-D1,466
